Reference: PubChem BioAssay
Records with an inconclusive call do not appear. Calls of active or inactive are those of the source.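 How the source made its calls, unless noted: active means inhibition above 54%, about 3 SD of non-fluorescent compounds; inactive means the rest.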

How the values were obtained:
[1] = rapamycin-like changes in RPL19A-GFP expression – cell-based, S. cerevisiae, multiplex flow cytometry, primary screen (AID 1862; in the data active means percent of DMSO control GFP below about 86%;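 further: lower values mimic rapamycin by blocking the RPL19A rise seen in DMSO cells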); conditions: S. cerevisiae RPL19A-GFP strain, flow cytometry fluorescence, 3 h; at 10 µM; stronger effect = lower value
[2] = TOR pathway GLN3 branch reporter MEP2-GFP changes – S. cerevisiae, multiplex flow cytometry, primary screen (AID 1867;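 active means GFP response, as percent of the DMSO control, above the screen-wide mean plus 3 SD, about 139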;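 further: median GFP channel fluorescence of barcode-gated MEP2-GFP cells measured by flow cytometry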); conditions: S. cerevisiae MEP2-GFP strain, 3 h, at 10 µM, stronger effect = higher value, 100% means same as DMSO wells
[3] = TOR pathway RTG branch CIT2 reporter changes – S. cerevisiae, GFP fusion, multiplex flow cytometry, primary screen (AID 1870;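 active means percent response above a set limit, the screen-wide mean plus 3 SD, cut at about 130% in these data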;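 further: barcoded CIT2-GFP strain pooled with four other GFP strains with rapamycin as positive control; median GFP fluorescence per well over plate mean of DMSO wells so 100% = DMSO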); conditions: S. cerevisiae CIT2-GFP expression, 3 h, at 10 µM, stronger effect = higher value
[4] = TOR pathway LAP4-GFP level changes – S. cerevisiae, multiplex flow cytometry, primary screen (AID 1873;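 active means GFP signal, as percent of the solvent control, above the screen mean plus 3 SD, about 149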); conditions: S. cerevisiae LAP4-GFP expression, 3 h, at 10 µM, stronger effect = higher value
[5] = yeast AGP1-GFP level changes, GLN3 branch – cell-based, multiplex flow cytometry, S. cerevisiae, primary screen (AID 1887;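 active means GFP signal above the screen-wide mean plus 3 SD, that is over about 124.5% of the solvent control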;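 further: AGP1-GFP fusion strain of S. cerevisiae within a five-strain barcoded multiplex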); conditions: 3 h, at 10 µM, stronger effect = higher value
[6] = reduced mouse 2C T cell binding to pMHC/ICAM-1 vesicles – MLPCN validation set, flow cytometry, LFA-1/ICAM-1 modulator project, pilot screen (AID 2523;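 active means response below a set limit, under 55% cells CD8-positive and vesicle-bound, and CD8 cells' 90th-percentile brightness under 279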;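 on vesicle binding response: mean PE anti-B7-1 fluorescence of CD8+ cells relative to row control; 100% = QL9-loaded vesicles with DMSO vehicle in the same plate row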); conditions: 2C mouse CD8+ T cells, at 7 µM, stronger effect = lower value; double positive events: measured here: CD8+/vesicle+ event percentage
[7] = target: Integrin beta-1 (Homo sapiens) + Integrin alpha-4 (Homo sapiens) (UniProt P13612+P05556); assay: alpha4beta1 integrin LIBS antibody binding reduction – U937 cells, HUTS-21 mAb, flow cytometry, validation set, VLA-4 allosteric modulator project, pilot screen (AID 2674;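 active means inhibition above 50%, about 3 SD of the validation set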;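 further: antibody binding induced by the VLA-4 ligand LDV present at three times its Kd; 0% = LDV ligand with antibody and no compound and 100% = antibody without LDV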); conditions: HUTS-21 LIBS mAb binding, at 6.7 µM, stronger effect = higher value, binding induced by LDV ligand
[8] = calorie-restriction mimetic ROS inhibitors, yeast – validation compound set, pilot screen (AID 2706;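 active means superoxide response below 65% of plate, a cut near 3 SD across the whole screen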;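 further: yeast exposed to compound for one week at 30 degrees C before staining; 100% = mean of all compound wells on the same plate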); conditions: S. cerevisiae aging, superoxide DHE fluorescence; at 10 µM; stronger effect = lower value
[9] = target: Beta-adrenergic receptor kinase 1 (Homo sapiens) (UniProt P25098); assay: GRK2 binders displacing RNA aptamer, biochemical, validation, human GRK2, bead flow cytometry (AID 488806;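 active means aptamer binding inhibition above 30%, about 3 SD of noise from non-fluorescent compounds; inactive means inhibition at or below 30%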); conditions: bead-bound GRK2, FAM-aptamer displacement, at 10 µM, stronger effect = higher value
[10] = target: Beta-2 adrenergic receptor (Homo sapiens) (UniProt P07550); assay: agonist-induced loss of surface beta2AR – cell-based, FAP fluorogen, flow cytometry, validation set, pilot screen (AID 504459;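 active means percent response above 42, roughly 3 SD of non-fluorescent test compounds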;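 further: agonist-driven loss of surface beta2AR via internalization measured by FAP dye flow cytometry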); conditions: Am2.2-beta2AR cells, at 10 µM, stronger effect = higher value
[11] = target: AP-2 complex subunit beta (Homo sapiens) (UniProt P63010); assay: beta-arrestin/AP2 interaction blockers – biochemical, validation set, GST-AP2 beads, flow cytometry, pilot screen (AID 504541); conditions: FITC arrestin peptide, at 10 µM, stronger effect = higher value, AP2 beta2 appendage fragment, R879A mutant;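 further: AP2 carries R879A mutation and is captured from E. coli lysate; bead-bound FITC arrestin peptide fluorescence measuring arrestin peptide binding to AP2; 0% = DMSO wells and 100% = excess unlabeled arrestin peptide control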
[12] = cytosolic pH regulators acting via V-ATPase – S. cerevisiae, pHLuorin, HTS validation (AID 504600; in the data active means response above about 15%;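 further: plate controls were DMSO for no effect and reference compound for full effect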); conditions: V-ATPase proton transport, at 10 µM, stronger effect = higher value
[13] = test system: anti-desmoglein-3 scFv antibody binding to human DSG3; assay: blockers of pathogenic pemphigus antibody–desmoglein-3 binding – biochemical, validation compound set, bead-based, flow cytometry, pilot screen (AID 588368;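 active means binding below the plate cutoff, the plate median minus 3 SD, with a reading above zero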;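 further: signal is the median channel fluorescence of bead-bound GFP antibody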); conditions: Protein G beads, DSG3-Fc, scFv-GFP binding, at 10 µM, stronger effect = lower value
[14] = Nile Red efflux blockade in pump-expressing yeast – validation compound set, multiplex, phenotypic, pilot screen (AID 588506;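 active means efflux inhibition above 0.42, the validation set average plus 4 SD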;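 further: Nile Red retained in cells so higher fluorescence means more efflux inhibition; 0 = negative control wells and 1 = enniatin B 25 µM full block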); conditions: S. cerevisiae pump-expressing triplex, Nile Red efflux flow cytometry; at 10 µM; stronger effect = higher value; the pumps come from Candida albicans
[15] = target: ATP-binding cassette sub-family B member 6 (Homo sapiens) (UniProt Q9NP58); assay: blockers of ABCB6-driven porphyrin uptake – K562-ABCB6 cells, flow cytometry, validation set, pilot screen (AID 588550;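 active means inhibition above the screen-wide mean plus 3 SD, about 51%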;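 further: 0% = DMSO wells and 100% = benzethonium chloride 70 µM positive control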); conditions: K562-ABCB6 porphyrin accumulation, 1 h, at 10 µM, stronger effect = higher value
[16] = AML differentiation inducers, ER-HoxA9 marrow cells – cell-based, GFP/MAC1 double positive, flow cytometry, validation set, primary screen (AID 588685;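 active means differentiation response of at least 50%, scaled between solvent and reference control, from cells with both markers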;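 further: compound exposure lasts four days before antibody staining and flow analysis; 0% = DMSO wells and 100% = 5 µM fulvestrant positive control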); conditions: stronger effect = higher value, normalized: vehicle 0, fulvestrant 100

Chain of Beta-adrenergic receptor kinase 1 (Homo sapiens) (P25098 whole entry, looked up): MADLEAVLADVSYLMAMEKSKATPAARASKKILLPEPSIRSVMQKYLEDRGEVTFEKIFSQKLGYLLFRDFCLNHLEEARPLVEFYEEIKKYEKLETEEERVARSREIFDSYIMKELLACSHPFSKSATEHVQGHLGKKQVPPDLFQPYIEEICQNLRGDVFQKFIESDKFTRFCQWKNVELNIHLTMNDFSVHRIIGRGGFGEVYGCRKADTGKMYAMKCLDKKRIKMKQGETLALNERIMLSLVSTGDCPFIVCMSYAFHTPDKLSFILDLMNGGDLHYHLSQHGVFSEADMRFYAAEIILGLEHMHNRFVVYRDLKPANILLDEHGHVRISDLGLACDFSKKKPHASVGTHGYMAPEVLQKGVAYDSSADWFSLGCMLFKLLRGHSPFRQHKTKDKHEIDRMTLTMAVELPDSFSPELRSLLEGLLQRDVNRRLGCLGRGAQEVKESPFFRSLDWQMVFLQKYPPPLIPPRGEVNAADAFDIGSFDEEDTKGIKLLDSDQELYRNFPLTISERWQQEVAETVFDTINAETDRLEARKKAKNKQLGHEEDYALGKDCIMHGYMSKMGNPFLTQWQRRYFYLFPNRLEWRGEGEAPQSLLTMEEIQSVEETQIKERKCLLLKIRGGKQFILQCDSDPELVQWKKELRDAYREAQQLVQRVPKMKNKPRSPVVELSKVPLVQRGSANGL
Chain of AP-2 complex subunit beta (Homo sapiens) (P63010 whole entry, looked up, the tested form may be a part, one chain of several): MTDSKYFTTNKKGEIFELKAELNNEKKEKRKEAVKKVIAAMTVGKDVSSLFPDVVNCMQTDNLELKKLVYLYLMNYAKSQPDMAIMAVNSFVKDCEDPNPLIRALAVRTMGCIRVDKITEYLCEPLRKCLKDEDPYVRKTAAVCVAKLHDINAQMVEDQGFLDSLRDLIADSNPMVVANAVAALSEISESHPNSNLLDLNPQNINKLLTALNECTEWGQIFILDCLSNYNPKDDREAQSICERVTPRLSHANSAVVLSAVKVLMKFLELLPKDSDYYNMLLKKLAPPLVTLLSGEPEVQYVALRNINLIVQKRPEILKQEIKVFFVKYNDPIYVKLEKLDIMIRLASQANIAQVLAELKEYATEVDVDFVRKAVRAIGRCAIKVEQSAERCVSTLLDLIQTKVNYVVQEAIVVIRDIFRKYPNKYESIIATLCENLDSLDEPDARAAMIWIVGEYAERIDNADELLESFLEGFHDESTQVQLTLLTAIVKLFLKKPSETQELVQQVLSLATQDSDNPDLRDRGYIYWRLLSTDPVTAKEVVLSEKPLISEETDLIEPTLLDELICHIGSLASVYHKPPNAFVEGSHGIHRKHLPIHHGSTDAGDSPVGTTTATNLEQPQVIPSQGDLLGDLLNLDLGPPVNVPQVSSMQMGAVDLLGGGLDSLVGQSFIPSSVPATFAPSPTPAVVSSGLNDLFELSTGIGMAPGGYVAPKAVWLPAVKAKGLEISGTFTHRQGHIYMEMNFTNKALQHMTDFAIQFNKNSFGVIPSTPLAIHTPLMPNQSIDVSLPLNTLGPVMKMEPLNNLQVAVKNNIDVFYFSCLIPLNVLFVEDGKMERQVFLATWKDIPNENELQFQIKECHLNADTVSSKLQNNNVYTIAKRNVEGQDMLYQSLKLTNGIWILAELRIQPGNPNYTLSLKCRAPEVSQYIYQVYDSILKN
Chain of Integrin beta-1 (Homo sapiens) + Integrin alpha-4 (Homo sapiens) (P05556 whole entry, looked up): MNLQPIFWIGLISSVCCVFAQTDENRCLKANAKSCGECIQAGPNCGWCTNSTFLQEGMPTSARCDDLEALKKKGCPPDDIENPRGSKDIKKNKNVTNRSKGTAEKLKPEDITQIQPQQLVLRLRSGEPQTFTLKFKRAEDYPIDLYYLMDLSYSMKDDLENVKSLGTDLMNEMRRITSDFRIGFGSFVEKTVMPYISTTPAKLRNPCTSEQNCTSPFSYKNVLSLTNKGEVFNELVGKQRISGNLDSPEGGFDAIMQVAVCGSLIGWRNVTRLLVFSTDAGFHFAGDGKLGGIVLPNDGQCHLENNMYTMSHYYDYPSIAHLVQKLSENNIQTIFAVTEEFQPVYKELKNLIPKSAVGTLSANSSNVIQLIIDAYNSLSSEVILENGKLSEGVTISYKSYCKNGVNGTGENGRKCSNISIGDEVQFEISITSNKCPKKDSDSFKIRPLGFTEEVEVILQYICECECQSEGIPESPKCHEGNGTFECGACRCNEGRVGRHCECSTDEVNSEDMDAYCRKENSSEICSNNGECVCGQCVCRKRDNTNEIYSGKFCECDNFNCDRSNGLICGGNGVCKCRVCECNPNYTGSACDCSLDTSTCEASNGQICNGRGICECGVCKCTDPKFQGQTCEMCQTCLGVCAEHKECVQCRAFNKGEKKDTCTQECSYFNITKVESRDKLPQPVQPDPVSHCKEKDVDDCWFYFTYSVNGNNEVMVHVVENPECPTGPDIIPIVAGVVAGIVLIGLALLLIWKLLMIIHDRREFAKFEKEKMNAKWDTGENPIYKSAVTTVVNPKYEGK
Chain of Integrin beta-1 (Homo sapiens) + Integrin alpha-4 (Homo sapiens) (P13612 whole entry, looked up): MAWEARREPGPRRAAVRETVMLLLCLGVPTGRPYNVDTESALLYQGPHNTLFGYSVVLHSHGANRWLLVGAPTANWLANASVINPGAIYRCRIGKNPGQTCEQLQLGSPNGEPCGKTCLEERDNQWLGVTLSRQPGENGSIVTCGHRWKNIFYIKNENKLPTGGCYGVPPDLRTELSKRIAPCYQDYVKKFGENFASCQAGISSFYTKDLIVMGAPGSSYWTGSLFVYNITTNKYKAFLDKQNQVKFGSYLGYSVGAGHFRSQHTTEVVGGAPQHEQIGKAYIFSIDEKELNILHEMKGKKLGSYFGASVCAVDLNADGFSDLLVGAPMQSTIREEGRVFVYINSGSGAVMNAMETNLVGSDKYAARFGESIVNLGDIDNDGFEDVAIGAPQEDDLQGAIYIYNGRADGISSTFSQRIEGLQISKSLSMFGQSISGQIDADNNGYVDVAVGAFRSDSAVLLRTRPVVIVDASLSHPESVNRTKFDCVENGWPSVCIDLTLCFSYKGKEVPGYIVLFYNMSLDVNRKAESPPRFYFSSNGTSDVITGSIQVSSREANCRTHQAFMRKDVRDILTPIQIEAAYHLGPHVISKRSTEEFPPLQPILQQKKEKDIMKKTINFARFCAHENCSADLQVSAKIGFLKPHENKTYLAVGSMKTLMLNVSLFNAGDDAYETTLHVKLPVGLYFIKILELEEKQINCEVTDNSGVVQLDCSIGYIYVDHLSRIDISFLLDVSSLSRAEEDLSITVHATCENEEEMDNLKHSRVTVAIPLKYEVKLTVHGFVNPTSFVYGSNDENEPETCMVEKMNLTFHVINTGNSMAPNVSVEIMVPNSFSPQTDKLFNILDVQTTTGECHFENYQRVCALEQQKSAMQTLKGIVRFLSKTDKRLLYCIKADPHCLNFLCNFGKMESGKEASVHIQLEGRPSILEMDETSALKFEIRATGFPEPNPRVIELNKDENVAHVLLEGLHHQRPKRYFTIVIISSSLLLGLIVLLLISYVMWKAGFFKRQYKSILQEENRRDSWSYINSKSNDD
Chain of ATP-binding cassette sub-family B member 6 (Homo sapiens) (Q9NP58 whole entry, looked up): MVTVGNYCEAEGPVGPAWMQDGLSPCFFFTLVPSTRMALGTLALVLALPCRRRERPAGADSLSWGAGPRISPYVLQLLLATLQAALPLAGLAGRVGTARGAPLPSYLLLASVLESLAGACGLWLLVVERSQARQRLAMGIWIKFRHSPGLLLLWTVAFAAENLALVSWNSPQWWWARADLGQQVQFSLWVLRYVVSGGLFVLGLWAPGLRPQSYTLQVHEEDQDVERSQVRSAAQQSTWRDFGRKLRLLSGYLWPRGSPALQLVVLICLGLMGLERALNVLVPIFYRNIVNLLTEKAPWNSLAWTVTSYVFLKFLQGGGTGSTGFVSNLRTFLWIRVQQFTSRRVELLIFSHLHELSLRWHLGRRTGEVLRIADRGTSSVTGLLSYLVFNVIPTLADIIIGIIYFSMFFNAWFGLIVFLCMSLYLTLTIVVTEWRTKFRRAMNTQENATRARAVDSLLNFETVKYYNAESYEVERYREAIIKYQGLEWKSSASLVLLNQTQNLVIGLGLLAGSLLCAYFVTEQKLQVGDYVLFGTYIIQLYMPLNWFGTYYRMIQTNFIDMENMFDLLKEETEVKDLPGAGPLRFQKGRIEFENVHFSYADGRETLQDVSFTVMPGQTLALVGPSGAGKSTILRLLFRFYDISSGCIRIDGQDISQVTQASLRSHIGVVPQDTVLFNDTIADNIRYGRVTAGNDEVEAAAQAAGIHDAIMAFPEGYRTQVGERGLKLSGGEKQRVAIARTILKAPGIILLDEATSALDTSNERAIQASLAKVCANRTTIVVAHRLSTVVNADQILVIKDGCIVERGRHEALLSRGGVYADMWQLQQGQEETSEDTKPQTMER
Chain of Beta-2 adrenergic receptor (Homo sapiens) (P07550 whole entry, looked up, the tested form may be a part): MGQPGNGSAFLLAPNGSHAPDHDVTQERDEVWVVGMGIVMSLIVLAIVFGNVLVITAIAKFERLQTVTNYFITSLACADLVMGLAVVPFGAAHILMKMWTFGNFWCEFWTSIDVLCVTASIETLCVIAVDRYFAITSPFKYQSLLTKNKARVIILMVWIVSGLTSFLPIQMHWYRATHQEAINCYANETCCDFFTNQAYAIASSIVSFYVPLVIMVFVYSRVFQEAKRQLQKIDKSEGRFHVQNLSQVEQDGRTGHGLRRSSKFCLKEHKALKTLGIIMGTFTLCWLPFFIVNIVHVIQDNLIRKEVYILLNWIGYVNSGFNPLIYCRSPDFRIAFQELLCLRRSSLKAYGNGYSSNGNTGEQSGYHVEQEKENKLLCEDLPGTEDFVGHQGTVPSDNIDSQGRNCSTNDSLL

Cc1nc(NC(CC(C)C)C(=O)O)c2nc(C)oc2n1 (stereo not drawn)
inactive: percent of DMSO control GFP [1] 97.4% | GFP response vs DMSO [2] 111% | percent response of DMSO control [3] 90.1% | GFP response vs DMSO [4] 120% | GFP response, % of DMSO [5] 101% | vesicle binding response [6] 121% | inhibition [7] -5.89% | superoxide response (% of plate) [8] 95.4% | aptamer binding inhibition [9] 7% | response [10] 3.8% | inhibition [11] 4.51% | response [12] 3.4% | binding (% of control) [13] 102% | efflux inhibition (fraction of control) [14] -0.13 | inhibition [15] 6% | differentiation response [16] -28%
57.6%: double positive events [6]

CC12COC3(C(=O)Nc4ccc(F)cc4)CC1CCC32C (stereo not drawn)
inactive: percent of DMSO control GFP [1] 94.2% | GFP response vs DMSO [2] 126% | percent response of DMSO control [3] 107% | GFP response vs DMSO [4] 73.7% | GFP response, % of DMSO [5] 85.9% | vesicle binding response [6] 157% | inhibition [7] 8.4% | superoxide response (% of plate) [8] 99.2% | aptamer binding inhibition [9] 1% | response [10] -12.6% | inhibition [11] -2.28% | response [12] -3.14% | binding (% of control) [13] 102% | efflux inhibition (fraction of control) [14] 0.3 | inhibition [15] 10% | differentiation response [16] -1.64%
65.7%: double positive events [6]

O=C(Cc1c[nH]c2ccccc12)OCCOC(=O)Cc1c[nH]c2ccccc12
60.9%: double positive events [6]
inactive: percent of DMSO control GFP [1] 104% | GFP response vs DMSO [2] 96.6% | percent response of DMSO control [3] 110% | GFP response vs DMSO [4] 100% | GFP response, % of DMSO [5] 101% | vesicle binding response [6] 111% | inhibition [7] -3.77% | superoxide response (% of plate) [8] 103% | aptamer binding inhibition [9] -1% | response [10] -3.51% | inhibition [11] -12.4% | response [12] 1.88% | binding (% of control) [13] 99.6% | efflux inhibition (fraction of control) [14] -0.12 | inhibition [15] -4% | differentiation response [16] -4.57%

Cc1cc(/C=N/O)c(C)n1-c1ccc(Br)cc1
inactive: percent of DMSO control GFP [1] 100% | GFP response vs DMSO [2] 101% | percent response of DMSO control [3] 96.5% | GFP response vs DMSO [4] 93.7% | GFP response, % of DMSO [5] 91.1% | vesicle binding response [6] 263% | inhibition [7] -7.79% | superoxide response (% of plate) [8] 115% | aptamer binding inhibition [9] 2% | response [10] 11.8% | inhibition [11] -0.76% | response [12] -0.17% | binding (% of control) [13] 105% | efflux inhibition (fraction of control) [14] -0.145 | inhibition [15] -1% | differentiation response [16] -6.03%
65.6%: double positive events [6]

COc1ccc2nc(C)cc(Nc3ccccc3O)c2c1
inactive: percent of DMSO control GFP [1] 94.2% | GFP response vs DMSO [2] 108% | percent response of DMSO control [3] 90.1% | GFP response vs DMSO [4] 115% | GFP response, % of DMSO [5] 99.4% | vesicle binding response [6] 120% | inhibition [7] -7.25% | superoxide response (% of plate) [8] 91.3% | aptamer binding inhibition [9] -3% | response [10] 7.69% | inhibition [11] 3.21% | response [12] 1.21% | binding (% of control) [13] 101% | efflux inhibition (fraction of control) [14] 0.01 | inhibition [15] 9% | differentiation response [16] -20%
58%: double positive events [6]

CC(C)CCNC(=O)[C@H](CC(C)C)NC(=O)[C@H]1O[C@@H]1C(=O)O
active: vesicle binding response [6] 39.4%
52.8%: double positive events [6]
inactive: percent of DMSO control GFP [1] 108% | GFP response vs DMSO [2] 101% | percent response of DMSO control [3] 112% | GFP response vs DMSO [4] 93.3% | GFP response, % of DMSO [5] 107% | inhibition [7] -4.6% | superoxide response (% of plate) [8] 96.2% | aptamer binding inhibition [9] 3% | response [10] -6.13% | inhibition [11] -12.3% | response [12] 1.19% | binding (% of control) [13] 98.4% | efflux inhibition (fraction of control) [14] 0.08 | inhibition [15] 3% | differentiation response [16] -1.71%

CCn1ccnc1CN(C)Cc1cn(-c2cccc(C)c2)nc1-c1cccc(F)c1
63.6%: double positive events [6]
inactive: percent of DMSO control GFP [1] 104% | GFP response vs DMSO [2] 95.6% | percent response of DMSO control [3] 108% | GFP response vs DMSO [4] 92.6% | GFP response, % of DMSO [5] 104% | vesicle binding response [6] 145% | inhibition [7] -7.79% | superoxide response (% of plate) [8] 102% | aptamer binding inhibition [9] 4% | response [10] -10.5% | inhibition [11] -10.8% | response [12] 3.23% | binding (% of control) [13] 105% | efflux inhibition (fraction of control) [14] 0.11 | inhibition [15] 21% | differentiation response [16] -14.8%

NC(=O)[C@@H]1[C@@H]2C(=O)N(c3ccc(F)cc3)C(=O)[C@@H]2[C@H]2C=Cc3ccccc3N21
inactive: percent of DMSO control GFP [1] 104% | GFP response vs DMSO [2] 105% | percent response of DMSO control [3] 112% | GFP response vs DMSO [4] 100% | GFP response, % of DMSO [5] 102% | vesicle binding response [6] 126% | inhibition [7] -80.5% | superoxide response (% of plate) [8] 103% | aptamer binding inhibition [9] 6% | response [10] 4.67% | inhibition [11] -25.9% | response [12] -0.45% | binding (% of control) [13] 104% | efflux inhibition (fraction of control) [14] -0.12 | inhibition [15] -37% | differentiation response [16] 3.45%
63%: double positive events [6]

Cc1ccc2nc(C)c3c(c2c1)OC(C(C)(Cl)Br)C3 (stereo not drawn)
inactive: percent of DMSO control GFP [1] 102% | GFP response vs DMSO [2] 102% | percent response of DMSO control [3] 111% | GFP response vs DMSO [4] 105% | GFP response, % of DMSO [5] 105% | vesicle binding response [6] 278% | inhibition [7] 6.4% | superoxide response (% of plate) [8] 94.8% | aptamer binding inhibition [9] 5% | response [10] 23.5% | inhibition [11] -1.65% | response [12] 6.53% | binding (% of control) [13] 98.4% | efflux inhibition (fraction of control) [14] 0.08 | inhibition [15] 1% | differentiation response [16] 15.2%
73%: double positive events [6]
